Assays:
Assay in all cases: SPOT peptide array binding signal intensity (averaged, normalized) (arbitrary units (background-subtracted, floor 0; scale differs between SH3 domains)); higher = stronger binding of the SH3 domain to the peptide
AgAbp1 = molecular target: AgAbp1
Procedure, shortened: (§1)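 Binding signal is given in arbitrary units that differ between domains and is the normalized, background-subtracted spot intensity averaged across replicates. Each GST-SH3 fusion from one of four yeast species was made in E. coli BL21(DE3), purified on glutathione Sepharose and incubated at 10 μg/ml overnight at 4°C on cellulose-bound synthetic 15-mer peptides in which cysteines were replaced by serines. Detection used anti-GST antibody, an HRP anti-mouse secondary and luminol, followed by imaging and Genespotter quantification.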

AgBbc1 = molecular target: AgBbc1
Procedure, shortened: as §1

AgBem1-D1 = molecular target: AgBem1-D1
Procedure, shortened: as §1

AgBzz1-D1 = molecular target: AgBzz1-D1
Procedure, shortened: as §1

AgBzz1-D2 = molecular target: AgBzz1-D2
Procedure, shortened: as §1

AgCyk3 = molecular target: AgCyk3
Procedure, shortened: as §1

AgFus1 = molecular target: AgFus1
Procedure, shortened: as §1

AgHof1 = molecular target: AgHof1
Procedure, shortened: as §1

AgHse1 = molecular target: AgHse1
Procedure, shortened: as §1

AgLsb1 = molecular target: AgLsb1
Procedure, shortened: as §1

AgLsb4 = molecular target: AgLsb4
Procedure, shortened: as §1

AgMyo5 = molecular target: AgMyo5
Procedure, shortened: as §1

AgNbp2 = molecular target: AgNbp2
Procedure, shortened: as §1

AgRvs167 = molecular target: AgRvs167
Procedure, shortened: as §1

AgSho1 = molecular target: AgSho1
Procedure, shortened: as §1

AgSla1-D1-D2 = molecular target: AgSla1-D1-D2
Procedure, shortened: as §1

AgSla1-D3 = molecular target: AgSla1-D3
Procedure, shortened: as §1

CaAbp1-D1 = molecular target: CaAbp1-D1
Procedure, shortened: as §1

CaAbp1-D2 = molecular target: CaAbp1-D2
Procedure, shortened: as §1

CaBbc1 = molecular target: CaBbc1
Procedure, shortened: as §1

CaBem1-D1 = molecular target: CaBem1-D1
Procedure, shortened: as §1

CaBzz1-D1 = molecular target: CaBzz1-D1
Procedure, shortened: as §1

CaBzz1-D2 = molecular target: CaBzz1-D2
Procedure, shortened: as §1

CaCyk3 = molecular target: CaCyk3
Procedure, shortened: as §1

CaFus1 = molecular target: CaFus1
Procedure, shortened: as §1

CaHof1 = molecular target: CaHof1
Procedure, shortened: as §1

CaHse1 = molecular target: CaHse1
Procedure, shortened: as §1

CaLsb1 = molecular target: CaLsb1
Procedure, shortened: as §1

CaLsb4 = molecular target: CaLsb4
Procedure, shortened: as §1

CaMyo5 = molecular target: CaMyo5
Procedure, shortened: as §1

CaNbp2 = molecular target: CaNbp2
Procedure, shortened: as §1

CaRvs167 = molecular target: CaRvs167
Procedure, shortened: as §1

CaRvs167-3 = molecular target: CaRvs167-3
Procedure, shortened: as §1

CaSho1 = molecular target: CaSho1
Procedure, shortened: as §1

CaSla1-D1-D2 = molecular target: CaSla1-D1-D2
Procedure, shortened: as §1

CaSla1-D3 = molecular target: CaSla1-D3
Procedure, shortened: as §1

ScAbp1 = molecular target: ScAbp1
Procedure, shortened: as §1

ScBbc1 = molecular target: ScBbc1
Procedure, shortened: as §1

ScBem1-D1 = molecular target: ScBem1-D1
Procedure, shortened: as §1

ScBzz1-D1 = molecular target: ScBzz1-D1
Procedure, shortened: as §1

ScBzz1-D2 = molecular target: ScBzz1-D2
Procedure, shortened: as §1

ScCyk3 = molecular target: ScCyk3
Procedure, shortened: as §1

ScFus1 = molecular target: ScFus1
Procedure, shortened: as §1

ScHof1 = molecular target: ScHof1
Procedure, shortened: as §1

ScHse1 = molecular target: ScHse1
Procedure, shortened: as §1

ScLsb1 = molecular target: ScLsb1
Procedure, shortened: as §1

ScLsb2 = molecular target: ScLsb2
Procedure, shortened: as §1

ScLsb3 = molecular target: ScLsb3
Procedure, shortened: as §1

ScLsb4 = molecular target: ScLsb4
Procedure, shortened: as §1

ScMyo3 = molecular target: ScMyo3
Procedure, shortened: as §1

ScMyo5 = molecular target: ScMyo5
Procedure, shortened: as §1

ScNbp2 = molecular target: ScNbp2
Procedure, shortened: as §1

ScPex13 = molecular target: ScPex13
Procedure, shortened: as §1

ScRvs167 = molecular target: ScRvs167
Procedure, shortened: as §1

ScSho1 = molecular target: ScSho1
Procedure, shortened: as §1

ScSla1-D1-D2 = molecular target: ScSla1-D1-D2
Procedure, shortened: as §1

ScSla1-D3 = molecular target: ScSla1-D3
Procedure, shortened: as §1

SpAbp1-D1 = molecular target: SpAbp1-D1
Procedure, shortened: as §1

SpBbc1 = molecular target: SpBbc1
Procedure, shortened: as §1

SpBzz1-D1 = molecular target: SpBzz1-D1
Procedure, shortened: as §1

SpBzz1-D2 = molecular target: SpBzz1-D2
Procedure, shortened: as §1

SpCyk3 = molecular target: SpCyk3
Procedure, shortened: as §1

SpHof1 = molecular target: SpHof1
Procedure, shortened: as §1

SpHof1-2 = molecular target: SpHof1-2
Procedure, shortened: as §1

SpHof1-3 = molecular target: SpHof1-3
Procedure, shortened: as §1

SpHse1 = molecular target: SpHse1
Procedure, shortened: as §1

SpLsb1 = molecular target: SpLsb1
Procedure, shortened: as §1

SpLsb4 = molecular target: SpLsb4
Procedure, shortened: as §1

SpMyo1 = molecular target: SpMyo1
Procedure, shortened: as §1

SpNbp2 = molecular target: SpNbp2
Procedure, shortened: as §1

SpPex13 = molecular target: SpPex13
Procedure, shortened: as §1

SpRvs167 = molecular target: SpRvs167
Procedure, shortened: as §1

SpSla1-D1-D2 = molecular target: SpSla1-D1-D2
Procedure, shortened: as §1

SpSla1-D3 = molecular target: SpSla1-D3
Procedure, shortened: as §1

Measured: SPOT peptide array binding signal intensity

DLPLPDLPPEPPTEL
384: ScMyo3
4: ScAbp1
10.5: AgHse1
2.75: ScBbc1
0.5: AgCyk3 | CaLsb1
646: ScMyo5
207: AgMyo5
54.5: AgHof1
1: CaHse1
9.5: CaSho1
2.5: CaHof1 | CaRvs167-3
206: ScHof1
0.333: CaRvs167
2: AgBzz1-D2 | AgSla1-D1-D2 | ScBzz1-D1 | ScBzz1-D2 | ScCyk3
0.75: CaMyo5
not listed: SpBzz1-D2 | SpCyk3 | SpHof1 | SpHof1-2 | SpHof1-3 | SpHse1 | SpLsb1 | SpLsb4 | SpMyo1 | SpNbp2 | SpPex13 | SpRvs167 | SpSla1-D1-D2 | SpSla1-D3
≤ 0: all other assays above

QTREPNEPPPPSPAM
0.75: CaHse1
2: ScSho1 | SpPex13
4: AgBzz1-D2
108: CaMyo5
0.5: CaSla1-D3 | ScLsb1 | SpBzz1-D2 | SpCyk3
6.5: CaFus1
1.67: CaRvs167 | SpRvs167
13.5: ScLsb3
1420: AgMyo5
8: CaBzz1-D1
1.75: ScPex13
1240: SpMyo1
0.667: AgRvs167
0.25: CaHof1 | CaLsb1
2.5: AgHof1
1: ScHof1
1580: ScMyo5
1.33: ScRvs167
7.75: SpHof1-2
7: ScBzz1-D1
2210: ScMyo3
1.5: AgBzz1-D1 | ScLsb4 | ScSla1-D1-D2
≤ 0: all other assays above

Reference: the supplement of paper PMC4466140
